13 compounds from PubChem BioAssay (NCATS) can be followed below.

Records with an inconclusive call do not appear. Activity calls are given as the source filed them. Unless noted, calls come from the whole dose curve; as a rule, active = well fitted curve in the direction sought with a large enough effect; inconclusive = small, poorly fitted or top-dose-only effect, or another doubt; inactive = no such curve, though single readings can be large; an effect the other way counts as inactive or inconclusive.

Assay [1] is described as follows: qHTS drug screen for cell cycle checkpoint inhibitors in PARPi-resistant BRCA-mutant ovarian cancer cell lines. (AID 1963452; calls by dose curve; note: potency is the fitted concentration of half-maximal effect). To be noted: PEO1/OlaR viability, CellTiter-Glo luminescence, 96 h; for Z-AUC: stronger effect = lower value. The method in brief:
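PEO1, PEO4 and PEO1/OlaR ovarian cancer cells, 600 per well, exposed 96 h at 37C to a dilution series. Viability read by CellTiter-Glo luminescence, normalized to DMSO and empty wells; activity summarized as Z-AUC.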
On the technique in general: In qHTS, concentration-response curves come from the screen itself.

Assay [2] is described as follows: KB-3-1 P-gp reporter qHTS against the NCATS DSHEA and TCM libraries (AID 1919975). Note: 0% is about no effect. To be noted: KB-3-1 parental cells, CellTiter-Glo luminescence viability, 72 h; series mostly up to 26.1 µM. The method in brief:
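Cell viability qHTS: 500 KB-3-1 cells/well, substances in titration, ~72 h, 37C; luminescent CellTiter-Glo read.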

Assay [3] addresses Cytochrome P450 1A2 (Homo sapiens) (UniProt P05177). As to the kind of experiment: qHTS for inhibitors of CYPIA2 against the NCATS DSHEA and TCM libraries (AID 1919976). Note: % is set by controls: 0 for no effect and ±100 for the full control effect. To be noted: recombinant CYP1A2 enzyme activity, luminescence; series mostly up to 37 µM. Put shortly: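 Luminescence read-out: pro-luciferin converted to D-luciferin by CYP1A2, detected with P450-Glo reagent after 30 min RT. Enzyme plus substrate got compounds for 15 min RT; NADPH regeneration solution (final 1x) started a 30-45 min reaction, light-protected.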

Assay [4] in a line: qHTS Counterscreen for compound interference against the NCATS DSHEA and TCM libraries (AID 1919978).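 Note: compounds preincubated with 1 µM D-luciferin or buffer before detection reagent; % of control where 0% means no effect.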 Particulars: firefly luciferase detection reagent interference, luminescence. Put shortly:
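Interference check: test samples were incubated with D-luciferin (final 1 uM) or buffer only for 15 min, room temperature, in a qHTS titration up to 39.8 uM, then developed with detection reagent and read by luminescence.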

Assay [5] can be described thus: Dual reporter qHTS for agonist of Pregnane X Receptor (hPXR) against the NCATS DSHEA and TCM libraries: Fluorescence readout (AID 1920058). Note: 0% is about no effect. Particulars: PXR dual reporter cells; series mostly up to 40 µM. Put shortly:
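Fluorescence read-out for cell viability: CellTiter-Fluor, 1 h at 37 °C, Ex/Em 405/540 nm. This followed ~24 h treatment of hPXR-Luc HepG2 cells with substances in agonist mode.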

Assay [6] deals with Nuclear receptor subfamily 1 group I member 2 (Homo sapiens) (UniProt O75469). As to the kind of experiment: Dual reporter qHTS for agonist of Pregnane X Receptor (hPXR) against the NCATS DSHEA and TCM libraries: Luminescence readout (AID 1920059). Note: 0% is about no effect. To be noted: hPXR dual reporter cells, luciferase luminescence agonist; series mostly up to 40 µM. The method in brief: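 hPXR-LucHepG2 cells in phenol red-free DMEM with 5% charcoal-stripped FBS, 2000 cells/well, attached 5 h, then exposed 24 h at 37C to compounds; rifampicin as positive agonist control (2.8 nM–92 uM). Luciferase luminescence read.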
Chain of Nuclear receptor subfamily 1 group I member 2 (Homo sapiens) (O75469 whole entry, looked up): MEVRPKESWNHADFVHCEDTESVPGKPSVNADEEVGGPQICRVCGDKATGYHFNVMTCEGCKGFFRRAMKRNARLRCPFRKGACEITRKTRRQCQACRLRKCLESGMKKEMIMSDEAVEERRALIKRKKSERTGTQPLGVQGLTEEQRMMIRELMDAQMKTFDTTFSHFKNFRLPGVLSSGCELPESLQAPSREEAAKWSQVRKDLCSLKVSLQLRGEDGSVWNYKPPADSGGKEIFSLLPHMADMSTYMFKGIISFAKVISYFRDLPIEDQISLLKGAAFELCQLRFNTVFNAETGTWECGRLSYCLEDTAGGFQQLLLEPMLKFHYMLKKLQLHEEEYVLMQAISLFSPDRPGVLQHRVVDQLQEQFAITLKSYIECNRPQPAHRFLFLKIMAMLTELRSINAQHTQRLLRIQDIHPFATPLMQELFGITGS

Assay [7] shares this target. As to the kind of experiment: Dual reporter qHTS for antagonist of Pregnane X Receptor (hPXR) against the NCATS DSHEA and TCM libraries: Luminescence Readout (AID 1920060). Note: 0% is about no effect. To be noted: hPXR dual reporter cells, luciferase luminescence, antagonist mode; series mostly up to 40 µM. Put shortly:
(§1)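 Rifampicin-stimulated (2 uM final) hPXR-luciferase HepG2 cells were treated for 24 h with DSNP/TCM substances. Viability came from CellTiter-Fluor fluorescence, reporter activity from ONE-Glo luminescence.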

A short description of assay [8]: Dual reporter qHTS for antagonist of Pregnane X Receptor (hPXR) against the NCATS DSHEA and TCM libraries: Fluorescence Readout (AID 1920061). Note: 0% is about no effect. To be noted: PXR dual reporter cells, antagonist mode; series mostly up to 40 µM. Put shortly: as §1
Assay [9] can be described thus: qHTS for identification of novel therapeutic agents for treatment of microphthalmiaassociated transcription factor (MiT) renal cell carcinoma (RCC) (AID 1963991). Particulars: CellTiter-Glo, 48 h, stronger effect = lower value. The method in brief:
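Viability of three TFE3-fusion renal carcinoma lines measured by CellTiter-Glo after 48 h treatment with each of 1912 compounds at 11 concentrations. Responses scaled between DMSO (100%) and empty wells (0%) before curve fitting.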

Assay [10] in a line: qHTS profiling for inhibitors of Plasmodium falciparum proliferation (AID 504749).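 Note: 0% = DMSO vehicle and full inhibition = artemisinin control; nearly all actives have a fitted effect of over 60% in size.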 To be noted: P. falciparum in erythrocytes, SYBR Green DNA, 72 h, at 28.7 µM (top of the series). Put shortly:
(§2)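 Fluorescence of SYBR Green-bound parasite DNA, read at 485/535 nm, served as the growth measure. Infected erythrocytes were cultured with compound 72 h; artemisinin (0.29 uM) and DMSO wells defined the normalization range.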

The next assay has as its system 3D7. The assay is described as above. Particulars: P. falciparum in erythrocytes, SYBR Green DNA, 72 h; series mostly up to 28.7 µM. The method in brief: as §2
The test system of another assay is 7G8. Described as above. Particulars: P. falciparum in erythrocytes, SYBR Green DNA, 72 h; series mostly up to 28.7 µM. The method in brief:
as §2

For another assay, the system named is AA1029. The assay is described as above. Particulars: P. falciparum in erythrocytes, SYBR Green DNA, 72 h; series mostly up to 28.7 µM. Put shortly: as §2
The subject of the next assay is AS120. The assay is described as above. Particulars: P. falciparum in erythrocytes, SYBR Green DNA, 72 h; series mostly up to 28.7 µM. Put shortly: as §2
Another assay concerns ATS189. Described as above. Particulars: P. falciparum in erythrocytes, SYBR Green DNA, 72 h; series mostly up to 28.7 µM. The method in brief:
as §2

For another assay, the system named is ATS95. The description is as above. Particulars: P. falciparum in erythrocytes, SYBR Green DNA, 72 h; series mostly up to 28.7 µM. Put shortly:
as §2

A further assay deals with C2A. The assay is described as above. To be noted: P. falciparum in erythrocytes, SYBR Green DNA, 72 h; series mostly up to 28.7 µM. The method in brief: as §2
For a further assay, the system named is CP185. Described as above. Particulars: P. falciparum in erythrocytes, SYBR Green DNA, 72 h; series mostly up to 28.7 µM. Put shortly:
as §2

The next assay concerns CP191. Described as above. To be noted: P. falciparum in erythrocytes, SYBR Green DNA, 72 h; series mostly up to 28.7 µM. The method in brief: as §2
For a further assay, the system named is CP192. The description is as above. Particulars: P. falciparum in erythrocytes, SYBR Green DNA, 72 h; series mostly up to 28.7 µM. Put shortly:
as §2

[11] abbreviates: measured here: PEO1 parental Z-AUC.

Chain of Cytochrome P450 1A2 (Homo sapiens) (P05177 whole entry, looked up): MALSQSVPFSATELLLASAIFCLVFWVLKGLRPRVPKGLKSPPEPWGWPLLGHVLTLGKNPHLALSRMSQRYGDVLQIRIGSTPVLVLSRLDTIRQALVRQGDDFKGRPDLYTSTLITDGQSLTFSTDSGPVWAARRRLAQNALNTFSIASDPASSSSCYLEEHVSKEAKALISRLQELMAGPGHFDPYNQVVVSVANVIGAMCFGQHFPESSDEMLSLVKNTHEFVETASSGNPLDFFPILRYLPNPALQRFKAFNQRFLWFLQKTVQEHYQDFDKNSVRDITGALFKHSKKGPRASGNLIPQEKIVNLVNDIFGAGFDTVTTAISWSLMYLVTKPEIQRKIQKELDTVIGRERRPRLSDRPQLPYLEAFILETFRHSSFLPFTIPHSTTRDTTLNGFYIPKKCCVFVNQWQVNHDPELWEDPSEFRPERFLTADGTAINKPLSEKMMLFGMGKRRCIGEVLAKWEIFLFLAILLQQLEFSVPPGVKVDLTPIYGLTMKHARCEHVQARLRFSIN

In the case of `N#CC[C@H](C1CCCC1)n1cc(-c2ncnc3[nH]ccc23)cn1`, the Z-AUC in assay [1] is 0.476 (inactive); in [1] (setting [11]), 0.0833; in assay [1] (measured here: PEO4 Z-AUC) it was 0.752.

With `Cc1ccnc(NS(=O)(=O)c2ccc(NC(=O)Nc3ccc(S(=O)(=O)Nc4nccc(C)n4)cc3)cc2)n1`, the values for the Z-AUC in [1], in assay [1] (setting [11]) and in [1] (measured here: PEO4 Z-AUC) were -1 (inactive), -0.318 and 0.813, respectively.

With `COc1cc(F)c(F)c(Nc2ccc(I)cc2F)c1NS(=O)(=O)C1(C[C@H](O)CO)CC1`, the Potency in [1] is 2450 nM (active). In addition, the Z-AUC in assay [1] (setting [11]) was -1.43; in assay [1] (measured here: PEO4 Z-AUC), -1.19.

Regarding `CC1(C)Cc2c(-c3ccccc3)c(-c3ccc(Cl)cc3)c(CC(=O)O)n2C1`, the Z-AUC in assay [1] is 0.0211 (inactive); in [1] (setting [11]), 0.818; in assay [1] (measured here: PEO4 Z-AUC), 0.66.

For `CCOc1cc(N2CCC(O)CC2)ccc1Nc1ncc2c(n1)N(C)c1ccccc1C(=O)N2C`, the Z-AUC in assay [1] was -0.264 (inactive); in [1] (setting [11]), 0.271; in [1] (measured here: PEO4 Z-AUC) it was 0.379.

For `O=C(Nc1nc2ccccc2n1CCN1CCOCC1)c1cccc([N+](=O)[O-])c1`, the Z-AUC in assay [1] was 1.54 (inactive); in [1] (setting [11]) it was 1.06; in assay [1] (measured here: PEO4 Z-AUC) it was 1.04.

As to `CS(=O)(=O)c1cccc(CNc2nc(Nc3ccc4c(c3)CCC(=O)N4)ncc2C(F)(F)F)c1`, the Z-AUC is -0.784 (inactive) in assay [1], -1.23 in assay [1] (setting [11]) and -1.25 in [1] (measured here: PEO4 Z-AUC).

On to `O=C1CCCC2=C1C(c1[nH]ncc1Cl)N=C(Nc1nc3ccccc3o1)N2` (stereo unspecified), for which the Z-AUC in assay [1] was 0.0101 (inactive); in assay [1] (setting [11]), 0.851; in assay [1] (measured here: PEO4 Z-AUC) it was 0.0586.

As for `CCC(C)(C)C(=O)O[C@H]1C[C@@H](C)C=C2C=C[C@H](C)[C@H](CC[C@@H]3C[C@@H](O)CC(=O)O3)[C@H]21`, the values for the Z-AUC in assay [1], in assay [1] (setting [11]) and in assay [1] (measured here: PEO4 Z-AUC) were 1.29 (inactive), 1.6 and 2.06, respectively.

As to `CCn1c(-c2nonc2N)nc2cnc(Oc3cccc(NC(=O)c4ccc(OCCN5CCOCC5)cc4)c3)cc21`, the Z-AUC in assay [1] is 0.926 (inactive); in assay [1] (setting [11]), 0.828; in assay [1] (measured here: PEO4 Z-AUC) it was 0.912.

Consider `CC1(C)CNc2cc(NC(=O)c3cccnc3NCc3ccncc3)ccc21`, for which the Z-AUC in assay [1] is 1.35 (inactive); in [1] (setting [11]), 0.457; in [1] (measured here: PEO4 Z-AUC), 0.272.

In the case of `Cc1ccc(-n2nc(C(C)(C)C)cc2NC(=O)Nc2ccc(OCCN3CCOCC3)c3ccccc23)cc1`, the Z-AUC in [1] is 0.154 (inactive); in assay [1] (setting [11]) it was 0.786; in [1] (measured here: PEO4 Z-AUC), 0.35.

On to `NC(=O)c1cnccn1`, for which the outcome in [2], in assay [3], in assay [5], in assay [6], in assay [7] and in assay [8] was inactive. Further, in assay [4], the max response is 0.688% (inactive). The results for the Z-AUC in assay [1], in [1] (setting [11]) and in [1] (measured here: PEO4 Z-AUC) were 0.616 (inactive), 0.733 and 0.41, respectively. Further, the z-score in assay [9] (TFE3-RCC UOK109 viability, measured here: UOK109 Z-AUC) was 0.906; in [9] (TFE3-RCC viability, measured here: UOK124 Z-AUC) it was 0.826; in assay [9] (TFE3-RCC viability, measured here: UOK145 Z-AUC) it was 0.673. Also, the activity, negative = inhibition was 13.8% (inactive) in [10] (parasite line A) and 12.8% (inactive) in [10] (parasite line B). For the same compound, the Potency entry in the assay on 3D7, in the assay on 7G8, in the assay on AA1029, in the assay with AS120, in the assay on ATS189 and in the assay on ATS95 was “inactive” in each case. The Potency result with C2A, in the assay with CP185, with CP191 and with CP192 was “inactive” in each case.
